Shown are actives, neighbours in structure and some others; about 6% of the full set was active somewhere.
Sfp inh: qHTS Assay for Inhibitors of Bacillus subtilis Sfp phosphopantetheinyl transferase (PPTase). 4'-phosphopantetheinyl transferase ffp (Bacillus subtilis), Q9F4F7. Biochemical Sfp PPTase activity, qHTS. Potency, µM, for the others: largest response in the series, negative = inhibition, hits mostly inhibitors. 3.5% of 310,000 active. AID 1490, 2009;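 also: the enzyme is Sfp with the accession as filed and its product quenches rhodamine fluorescence; 0% = enzyme reaction without inhibitor and -100% = no enzyme wells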
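Compounds were incubated with enzyme (final 15 nM) for 15 min at room temperature before substrate addition started the reaction. Fluorescence at 525 nm excitation, 598 nm emission was recorded immediately and after 30 minutes.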
PLK1 PBD block: qHTS for Inhibitors of PLK1-PDB (polo-like kinase 1 - polo-box domain): Primary Screen. Serine/threonine-protein kinase PLK1 (Homo sapiens), P53350. Plk1 PBD binding of FITC phosphopeptide, fluorescence polarization. Potency, µM, for the others: max response, negative = inhibition, hits mostly inhibitors. 2.8% of 360,000 active; also: series mostly up to about 57 µM; nearly all actives have a fitted effect of over 65% in size
Target sequence (P53350 whole entry, looked up, the tested form may be a part): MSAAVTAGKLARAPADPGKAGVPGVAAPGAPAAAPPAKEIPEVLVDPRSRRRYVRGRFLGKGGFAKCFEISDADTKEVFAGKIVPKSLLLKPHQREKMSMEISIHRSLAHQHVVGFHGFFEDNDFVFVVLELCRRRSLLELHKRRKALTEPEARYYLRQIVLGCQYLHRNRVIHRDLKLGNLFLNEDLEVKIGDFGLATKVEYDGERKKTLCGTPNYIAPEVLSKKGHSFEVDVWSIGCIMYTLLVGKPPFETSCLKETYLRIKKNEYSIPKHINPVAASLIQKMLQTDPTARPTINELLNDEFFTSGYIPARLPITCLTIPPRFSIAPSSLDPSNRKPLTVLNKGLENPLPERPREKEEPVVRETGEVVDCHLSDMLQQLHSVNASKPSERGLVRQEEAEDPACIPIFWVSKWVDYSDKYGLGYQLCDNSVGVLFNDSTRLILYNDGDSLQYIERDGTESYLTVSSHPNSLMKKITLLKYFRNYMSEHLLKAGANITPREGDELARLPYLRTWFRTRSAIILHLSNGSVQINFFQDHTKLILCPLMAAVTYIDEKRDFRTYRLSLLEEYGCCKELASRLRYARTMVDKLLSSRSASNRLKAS
Tau fibril ThT: qHTS for Inhibitors of Tau Fibril Formation, Thioflavin T Binding | Potency, µM (highest dose often 57.4 µM), without a hit: top-dose activity, negative = inhibition, actives largely listed as inhibitors | 2.1% of 270,000 active | recombinant tau K18 P301L, heparin-induced fibrillization, ThT fluorescence | AID 1460, 2008; also: nearly all actives have a fitted effect of over 55% in size
Target sequence (P10636 561-689 P618L limits assumed): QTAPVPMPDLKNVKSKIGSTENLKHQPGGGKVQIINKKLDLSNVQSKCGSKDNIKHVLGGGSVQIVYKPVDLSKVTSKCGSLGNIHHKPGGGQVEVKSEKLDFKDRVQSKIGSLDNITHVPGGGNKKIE
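ThT emission at 510 nm, taken 1 hr after adding 30 uM dye, quantifies aggregates formed when 20 uM heparin acts on human tau K18 P301L for 6 hr at 37 C.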
Tau fluor cs: Counterscreen qHTS for Inhibitors of Tau Fibril Formation, Fluorescence Polarization; 0.93% of 280,000 active; Potency, µM (doses to about 57.7 µM), for inactives: at the top dose activity change, negative = decrease; tau K18 P301L (four-repeat tau fragment) Alexa594 fluorescence, heparin fibrillization; also: nearly all actives have a fitted effect of over 55% in size
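Human K18 P301L tau (15 uM unlabeled plus 0.24 uM Alexa 594-labeled, final) in 100 mM sodium acetate pH 7 was mixed with compound and 20 uM heparin and incubated 6 hr at 37 C.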
VDR inh: Inhibitors of the vitamin D receptor (VDR): qHTS | Vitamin D3 receptor (Homo sapiens), P11473 | VDR-SRC2-3 peptide fluorescence polarization, 2 h | Potency, µM, without a hit: max response, negative = inhibition, hits mostly inhibitors | 0.93% of 400,000 active
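Fluorescence polarization assay of small-molecule disruption of VDR binding to coregulator peptide SRC2-3. Compounds and controls pin-transferred, then read after 2 h incubation at ambient room temperature.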
Tau fibril FP: qHTS for Inhibitors of Tau Fibril Formation, Fluorescence Polarization. K18 P301L tau heparin fibrillization, Alexa594 FP, 6 h. Potency, µM (top dose mostly 57.7 µM), for inactives: at the top dose activity, negative = inhibition, most hits filed as inhibitors. 0.39% of 280,000 active. AID 1468, 2008. Microtubule-associated protein tau (Homo sapiens), P10636; also: nearly all actives have a fitted effect of over 55% in size
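K18 P301L tau (15 uM unlabeled/0.24 uM Alexa 594-labeled, final) + compound + heparin 20 uM final; 100 mM NaOAc pH 7; 6 hr 37 C; ThT 30 uM final added, 1 hr RT; FP ex 555/em 632 nm.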
* hit, by the source's call; ? = inconclusive; nt = not tested or not shown; ! = not active in a repeat; [ ] = dose if it differs, or a comment. Calls follow the shape of the dose curve; as a rule, active = well fitted curve in the direction sought with a large enough effect; inconclusive = small, poorly fitted or top-dose-only effect, or another doubt; inactive = no such curve, though single readings can be large; an effect the other way counts as inactive or inconclusive. Unless noted, % is scaled to controls: 0 for no effect and ±100 for the full control effect; potency is read from the fitted curve at half-maximal effect.

SMILES	Sfp inh	PLK1 PBD block	Tau fibril ThT	Tau fluor cs	VDR inh	Tau fibril FP
O=C(O)/C=C/C(=O)Nc1ccccc1SC(F)(F)F	12.6µM*	-29.4%	-9.9%	3.5%	-10.7%	12.0%
CCOc1ccc(C2=C(C(=O)CC)Sc3nncn3N2C(=O)CC)cc1	nt	nt	3.16µM*	-28.6%	-7.4%	-13.5%
CCCS(=O)(=O)NC(=O)C1(C)CCCN(C(=O)c2ccccc2OC(F)(F)F)C1 (centres undefined)	nt	-11.6%	nt	nt	nt	nt
O=C(Nc1ccc([N+](=O)[O-])cc1)C1COc2ccccc2O1 (centres undefined)	1.4%	-20.5%	nt	nt	-12.5%	nt
COC(=O)Cc1[nH]n(-c2nc3ccccc3s2)c(=O)c1C(C)=Nc1ccc(Cl)cc1	79.4µM*	-1.9%	?	-4.4%	3.6%	2.9%
COc1cc(/C=C2\SC(=S)N(C(C(=O)O)c3ccccc3)C2=O)ccc1O (centres undefined)	?	8.2%	7.08µM*	-10.1%	-18.4%	-7.3%
CCCOC(=S)NC(=O)c1sc2ccccc2c1Cl	28.2µM*	?	?	-16.8%	-14.9%	3.5%
COC(=O)c1ccc(Sc2ccc(C)cc2)c(N)c1	50.1µM*	26.7µM*	-11.2%	?	-24.6%	4.8%
O=c1c(-c2ccc(Cl)cc2)nc2cnc(N3CCNCC3)nc2n1Cc1cccs1	28.2µM*	nt	nt	nt	70.6%	nt
COc1ccc(C(=O)Oc2ccc3ccc(=O)oc3c2)cc1	0.8%	0.8%	nt	nt	2.3%	nt
CC[C@@H]1C(c2cccc(C)c2)=NN(c2ccc(Br)cc2)[C@H]1C(=O)N1CCOC1=O	25.1%	nt	?	8.91µM*[quencher]	-1.8%	-13.6%
CCCCCC(=O)/C=C/C=C\CCCCCCCC(=O)O	6.9%	nt	-2.7%	-3.6%	0.3%	3.8%
COC(=O)C1=C(C(=O)OC)SC(=C2C(=S)C(C)(C)N(C(=O)CC(C)C)c3ccccc32)S1	?	-14.5%	1.12µM*	?	?	?
Cc1cccc(N2C(=O)CSC23C(=O)N(Cc2cccc(C(F)(F)F)c2)c2ccccc23)c1 (centres undefined)	nt	nt	-7.5%	-14.5%	6.9%	3.1%
CC1(C)CCC(C)(C)c2cc(C(=O)Nc3ccc(C(=O)O)cc3)ccc21	24.3%	nt	-5.8%	-3.8%	79.4µM*!	-3.7%
CC(=O)Nc1ccc(SC[C@H](Cc2ccccc2)N2CC[C@@H](C(C)(C)C)CCC2=O)cc1	nt	9.47µM*	nt	nt	?	nt
O=C(OCc1ccccc1)N1CCN(C(c2ccnc3ccccc23)c2nnnn2-c2ccc3c(c2)OCCO3)CC1 (centres undefined)	nt	-9.9%	nt	nt	nt	nt
O=C(CC(c1ccc(F)cc1)c1ccco1)N1CCCC1 (centres undefined)	31.6µM*	-10.3%	?	4.4%	-12.9%	-5.7%
CC(=O)OCC1=C(C(=O)O)N2C(=O)C(NC(=O)c3ccc(COc4cccc(Cl)c4Cl)o3)C2SC1 (centres undefined)	-20.8%	?	?	-15.2%	25.1µM*	?
O=C(NC1CCCCC1)C(c1cccnc1)N(CCc1ccccc1)C(=O)Cc1cccs1 (centres undefined)	17.4%	26.7µM*	-0.7%	-1.2%	?	3.7%
COc1ccc(Oc2nc(-c3ccccn3)ncc2OC)cc1	-17.6%	-18.6%	-8.8%	-5.9%	9.0%	3.0%
COc1ccc(N2CCN(CCC3Oc4cc([N+](=O)[O-])ccc4NC3=O)CC2)cc1 (centres undefined)	8.7%	-8.8%	7.94µM*	?	2.8%	13.2%
C/C=C\C=C/C(=O)Nc1cccc(C2=NOC3(C2)C[C@@H](C(N)=O)N(C(=O)C2(C)CC2)C3)c1 (some centres undefined)	20µM*	-26.9%	-0.7%	18.7%	?	0.4%
Nc1ncnc2c1ncn2[C@@H]1O[C@H](C(=O)N2CCN(c3ccc(Cl)cn3)CC2)[C@@H](O)[C@H]1O	nt	-13.4%	nt	nt	nt	nt
Cc1ccc(-c2ccc(C3C4C=CCCC4(C)C(=O)N3Cc3ccccc3)c(F)c2)cc1 (centres undefined)	?	nt	nt	nt	-7.6%	nt
SMILES	Sfp inh	PLK1 PBD block	Tau fibril ThT	Tau fluor cs	VDR inh	Tau fibril FP
Cn1cc(C=C2C(=O)Nc3cccnc32)c2ccccc21	?	nt	10µM*	?	2.8%	7.1%
CCOC(=O)C1=C(C)Nc2ccccc2N=C1NC(=O)c1cc(C)on1	nt	1.5%	nt	nt	3.4%	nt
COc1ccc(C(C(=O)NCc2ccccc2)N(C(=O)Cn2nnc3ccccc32)c2cccc(OC)c2)cc1 (centres undefined)	nt	nt	8.9%	2.1%	8.4%	-5.1%
O=C(c1ccc2c(c1)N(Cc1ccc(F)cc1)C(=O)c1ccccc1S2(=O)=O)N1CCCC1	nt	nt	-0.7%	-12.9%	-18.4%	-5.9%
C[C@H](c1ccccc1)N1C[C@H](COCc2ccccc2)Oc2cc(N3CC[C@@H](O)C3)ccc2S1(=O)=O	nt	-3.8%	nt	nt	nt	nt
CCC(=O)N1CCC1(C)C(=O)Nc1ncc(C)s1 (centres undefined)	nt	-11.5%	nt	nt	nt	nt
COc1ccc(/C=N/NC2=NS(=O)(=O)c3ccccc32)cc1OC	-3.9%	-1.9%	nt	nt	14.7%	nt
CC(=O)c1cccc(NC(=O)CSc2ccc(-c3ccco3)nn2)c1	20µM*	?	nt	nt	?	nt
Cc1ccn2cc(-c3cnoc3C)nc2c1	4.3%	26.7µM*	-10.5%	-7.6%	-12.9%	-1.1%
O=C(/C=C/Nc1cccc([N+](=O)[O-])c1)c1cccs1	-16.5%	-0.6%	4.47µM*	?	-5.5%	3.2%
Cc1cc(C)cc(NC(=O)CN(C)S(=O)(=O)c2ccc3[nH]c4c(c3c2)CCCC4)c1	nt	nt	-7.3%	4.47µM*[quencher]	18.5%	-9.0%
O=C(O)c1ccc(Nc2nc(-c3ccccc3)nc3ccccc23)cc1	1.8%	18.9µM*	nt	nt	79.4µM*	nt
COc1ccc(C2=NN(C(N)=S)C(c3ccco3)C2)cc1 (centres undefined)	11.2µM*	-9.5%	?	-24.4%	5.4%	-6.3%
COc1ccc(C)cc1NC(=O)c1cc(S(=O)(=O)N2CCCCC2)ccc1N1CCOCC1	nt	-5.1%	nt	nt	6.2%	nt
O=C(NC(Cc1ccccc1)C(=O)O)/C(=C/c1ccco1)NC(=O)c1cccc([N+](=O)[O-])c1 (centres undefined)	6.9%	-10.9%	-13.9%	-11.0%	5.5%	-3.0%
Cc1ccc2nc(CSc3nc(C)cc(C)c3C#N)[nH]c2c1	-2.5%	1.3%	12.6µM*	?	-1.4%	?
COc1cc(C(CCN2CCCC2)c2c(OC)cc(OC)c3c2OC(=O)CC3c2ccc(N(C)C)cc2)cc(OC)c1OC (centres undefined)	-4.0%	nt	nt	nt	-5.5%	nt
Nc1ccc(-c2nc(-c3ccccc3)nc3ccccc23)cc1	8.4%	-1.6%	nt	nt	10.1%	nt
Cc1cc(C)cc(Oc2coc3c(CN4CCN(C)CC4)c(O)ccc3c2=O)c1	nt	nt	?	-24.6%	1.8%	1.0%

Source: PubChem BioAssay
